In PMC5540273 (PLoS ONE, 2017):

Assays:
Conditions in all cases: concentration: 1 μM, replicates: in singlicate; n = 1
[1] = system: HIPK3
[2] = system: HIPK4
[3] = system: HPK1
[4] = system: HUNK
[5] = system: ICK
[6] = system: IGF1R
[7] = system: T1, IKK-alpha
T1 construct: gene CHUK

[8] = system: T2, IKK-beta
T2 construct: gene IKBKB

[9] = system: T3, IKK-epsilon
T3 construct: gene IKBKE

[10] = system: INSRR
[11] = system: INSR
[12] = system: IRAK1
[13] = system: IRAK3
[14] = system: IRAK4
[15] = system: ITK
[16] = system: JAK1(JH1domain-catalytic)
[17] = system: JAK1(JH2domain-pseudokinase)
[18] = system: JAK2(JH1domain-catalytic)
[19] = system: JAK3(JH1domain-catalytic)
[20] = system: T4, JNK1
T4 construct: gene MAPK8
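Note: KINOMEscan kinase panel screen.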

Row | SMILES | %Inh [1] [%] | %Inh [2] [%] | %Inh [3] [%] | %Inh [4] [%] | %Inh [5] [%] | %Inh [6] [%] | %Inh [7] [%] | %Inh [8] [%] | %Inh [9] [%] | %Inh [10] [%] | %Inh [11] [%] | %Inh [12] [%] | %Inh [13] [%] | %Inh [14] [%] | %Inh [15] [%] | %Inh [16] [%] | %Inh [17] [%] | %Inh [18] [%] | %Inh [19] [%] | %Inh [20] [%]
1 | COc1ccc(-c2cc3c(C)nc(N)nc3n([C@H]3CC[C@H](OCCO)CC3)c2=O)cn1 | 5 | 0 | 0 | 0 | 0 | 0 | 0 | 0 | 0 | 0 | 24 | 4 | 19 | 3 | 0 | 0 | 22 | 0 | 0 | 0
2 | COc1cc2nccc(Nc3cccc(Oc4ccccc4)c3)c2cc1OC.Cl [GW284543] | 0 | 21 | 2 | 15 | 0 | 14 | 0 | 0 | 0 | 0 | 4 | 0 | 2 | 0 | 13 | 0 | 1 | 0 | 0 | 1
3 | Cc1cccc(-c2cc(-c3c[nH]nc3-c3ccccn3)ccn2)c1 [GW679395] | 13 | 0 | 32 | 10 | 9 | 0 | 4 | 25 | 21 | 0 | 1 | 34 | 1 | 18 | 4 | 5 | 0 | 8 | 0 | 56
4 | Fc1cccc(CSc2nnc(-c3ccc4c(c3)CCO4)o2)c1 | 6 | 0 | 0 | 0 | 0 | 13 | 14 | 10 | 20 | 0 | 23 | 21 | 6 | 100 | 16 | 11 | 0 | 0 | 3 | 8
5 | Nc1ncnc2c1ncn2-c1cccc(F)c1 [SKF-97560] | 14 | 6 | 23 | 10 | 6 | 1 | 13 | 19 | 23 | 0 | 9 | 33 | 0 | 30 | 6 | 10 | 12 | 39 | 55 | 38
6 | COc1cc2ncn(-c3cc(OCc4ccncc4Br)c(C(N)=O)s3)c2cc1OC [GW854278] | 15 | 32 | 0 | 0 | 5 | 0 | 6 | 3 | 0 | 7 | 1 | 3 | 27 | 3 | 0 | 0 | 19 | 0 | 0 | 0
7 | COc1cc(Nc2nccc(N3CCC(NC(=O)C(C)c4ccc(Cl)cc4)C3)n2)cc(OC)c1OC (stereo not drawn) [GSK1379757] | 0 | 0 | 37 | 16 | 0 | 13 | 0 | 0 | 23 | 0 | 0 | 41 | 68 | 10 | 11 | 20 | 0 | 86 | 0 | 3
8 | CN1C(=O)C(Nc2ccccc2)=C(c2ccccc2)C1=O [SB-300079] | 0 | 0 | 0 | 67 | 0 | 0 | 11 | 0 | 0 | 0 | 22 | 16 | 0 | 0 | 0 | 0 | 33 | 42 | 2 | 14
9 | CCn1c(-c2nonc2N)nc2ccccc21 [SB-693162/GW549034] | 62 | 1 | 7 | 36 | 64 | 0 | 23 | 49 | 29 | 48 | 17 | 0 | 0 | 48 | 0 | 8 | 0 | 0 | 0 | 78
10 | Nc1n[nH]c2ncc(-c3ccccc3)cc12 [SB-517081] | 12 | 0 | 44 | 13 | 0 | 18 | 27 | 65 | 13 | 0 | 18 | 49 | 3 | 22 | 19 | 4 | 34 | 55 | 0 | 38
11 | COc1cc(OC)cc(-c2cc3cnc(N)nc3nc2NC(=O)NC(C)(C)C)c1 | 0 | 0 | 0 | 0 | 0 | 0 | 7 | 9 | 7 | 0 | 0 | 0 | 0 | 0 | 0 | 0 | 0 | 0 | 0 | 0
12 | Nc1ncnc2c1ncn2-c1ccc(Cl)cc1 [AH2635] | 0 | 0 | 27 | 19 | 0 | 0 | 0 | 0 | 30 | 0 | 0 | 17 | 0 | 0 | 0 | 2 | 0 | 4 | 0 | 0
13 | COc1cc(Nc2ccnc3ccc(C(F)(F)F)cc23)cc(OC)c1OC [GW577382] | 18 | 0 | 31 | 30 | 0 | 0 | 21 | 3 | 0 | 4 | 10 | 22 | 6 | 2 | 9 | 8 | 0 | 9 | 100 | 39
14 | COc1cc2nccc(Nc3ccc(OCc4ccc(NC(C)=O)cc4)cc3)c2cc1OC.Cl [GW440135] | 0 | 0 | 36 | 21 | 0 | 0 | 10 | 0 | 3 | 8 | 0 | 28 | 1 | 0 | 5 | 20 | 0 | 0 | 0 | 15
15 | Cc1cc(Nc2nc(-c3cccc(C)n3)nc3ccccc23)ccn1 [GW872411] | 0 | 0 | 0 | 28 | 0 | 0 | 0 | 0 | 0 | 0 | 0 | 0 | 0 | 0 | 0 | 4 | 81 | 0 | 0 | 0
16 | COc1cccc(C2=C(N(C)c3ccccc3)C(=O)NC2=O)c1 [SB-334865] | 25 | 0 | 53 | 9 | 0 | 12 | 0 | 14 | 3 | 0 | 0 | 42 | 20 | 24 | 16 | 13 | 0 | 0 | 0 | 30
17 | O=C(Nc1n[nH]c2cc(-c3ccccc3F)ccc12)C1CC1 [SB-733371] | 3 | 0 | 8 | 0 | 32 | 0 | 0 | 0 | 0 | 9 | 0 | 0 | 0 | 0 | 0 | 0 | 17 | 27 | 0 | 33
18 | O=C1NC(=O)C(c2ccccc2)=C1Nc1cccc(O)c1 [SB-390534] | 8 | 2 | 9 | 29 | 10 | 0 | 0 | 0 | 0 | 15 | 0 | 0 | 0 | 0 | 0 | 0 | 17 | 15 | 0 | 22
19 | COc1ccc(-c2coc3ccc(-c4nnc(SCc5cccc(C#N)c5)o4)cc23)cc1 | 20 | 0 | 0 | 0 | 17 | 0 | 19 | 7 | 0 | 0 | 20 | 0 | 0 | 0 | 0 | 22 | 36 | 12 | 0 | 22
20 | Cc1ccc(Oc2ccc(Nc3ncnc4cc[nH]c34)cc2C)cn1 | 24 | 0 | 0 | 4 | 33 | 0 | 0 | 8 | 50 | 0 | 11 | 6 | 16 | 0 | 0 | 0 | 24 | 18 | 0 | 43
21 | O=C(Nc1n[nH]c2nc(-c3ccccc3)c(Br)cc12)C1CC1 [SB-708998] | 0 | 6 | 20 | 0 | 0 | 1 | 0 | 5 | 2 | 9 | 7 | 0 | 0 | 6 | 1 | 0 | 0 | 18 | 0 | 29
